Active and inactive are the calls of the source. Unless noted, no rule for the calls is given here.
How the values were obtained:
[1] = resazurin metabolic signal in HepG2 cells – cell-based, resazurin fluorescence, 24 h, PK04 Diversity Set, profiling panel (AID 1172); details: HepG2 viability, higher = more signal
[2] = budding yeast growth changes without added modifier – OD600, strain BY4716, 24 h, basal condition, primary screen (AID 1173); details: S. cerevisiae BY4716 growth, OD600, 24 h; higher = more signal, called active from +8 up or from −8 down
[3] = viability profiling in MM1S myeloma cells – cell-based, resazurin fluorescence, basal, 24 h, PK04 Diversity Set, profiling panel (AID 1174); details: higher = more signal, called active from +8 up or from −8 down;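 also: MM1S multiple myeloma cell line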
[4] = biological target: Dihydroorotate dehydrogenase (quinone), mitochondrial (Plasmodium falciparum (isolate 3D7)) (UniProt Q08210); assay: inhibition of P. falciparum DHODH – biochemical, C-terminal His tag, absorbance 600 nm, primary screen (AID 1175); details: PfDHODH enzyme, DCIP absorbance 600 nm; higher = more signal, called active from +8 up or from −8 down;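 also: recombinant parasite enzyme with a five histidine tag at its C terminus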
Sequence of Dihydroorotate dehydrogenase (quinone), mitochondrial (Plasmodium falciparum (isolate 3D7)) (Q08210 whole entry, looked up): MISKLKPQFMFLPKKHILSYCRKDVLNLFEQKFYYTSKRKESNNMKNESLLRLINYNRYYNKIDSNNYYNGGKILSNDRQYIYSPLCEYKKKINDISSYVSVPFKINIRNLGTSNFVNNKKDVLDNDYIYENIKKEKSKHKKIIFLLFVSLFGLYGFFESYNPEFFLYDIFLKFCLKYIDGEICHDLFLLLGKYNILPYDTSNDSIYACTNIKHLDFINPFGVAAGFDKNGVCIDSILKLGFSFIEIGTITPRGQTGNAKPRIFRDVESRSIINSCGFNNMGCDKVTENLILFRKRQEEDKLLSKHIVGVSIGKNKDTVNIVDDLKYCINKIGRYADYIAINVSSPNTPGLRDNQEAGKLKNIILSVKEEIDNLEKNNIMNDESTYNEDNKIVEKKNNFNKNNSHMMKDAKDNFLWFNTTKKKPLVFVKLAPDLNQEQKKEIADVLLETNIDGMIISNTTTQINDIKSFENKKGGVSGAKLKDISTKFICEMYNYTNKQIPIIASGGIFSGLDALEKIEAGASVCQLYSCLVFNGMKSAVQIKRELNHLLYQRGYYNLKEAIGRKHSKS

[5] = inhibition of PAO1 biofilm formation – strain PAO1, LB-PBS medium, absorbance 600 nm, primary screen (AID 1176); details: P. aeruginosa PAO1 growth/biofilm, A600, 12 h; higher = more signal
[6] = growth modulation of vineyard yeast isolate – strain RM11-1a, OD600, basal, 24 h, primary screen (AID 1177);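 also: cultures grown under basal conditions with no added stressor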; details: S. cerevisiae RM11-1a growth, OD600, 24 h; higher = more signal, called active from +8 up or from −8 down
[7] = growth of efflux-deficient E. coli DRC39 – strain DRC39, OD650, 24 h, E. coli filamentation inducers, primary screen (AID 1178);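 also: growth measured as culture turbidity by optical density at 650 nm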; details: E. coli DRC39 acrAB, higher = more signal, called active from +8 up or from −8 down
[8] = growth of efflux-deficient E. coli DRC39 – strain DRC39, OD650, 48 h, E. coli filamentation inducers, primary screen (AID 1179);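 also: screen aims at cell division blockers that make cells filament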; details: E. coli DRC39 delta-acrAB growth, higher = more signal, called active from +8 up or from −8 down
[9] = viability profiling in RPMI8226 myeloma cells – cell-based, resazurin fluorescence, basal, 24 h, PK04 Diversity Set, profiling panel (AID 1180); details: higher = more signal;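 also: RPMI8826 multiple myeloma cell line at 5000 cells per well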
[10] = biological target: E3 ubiquitin-protein ligase XIAP (Homo sapiens) (UniProt P98170); assay: small molecules binding XIAP protein – biophysical, small-molecule microarray, fluorescence 635 nm, primary screen (AID 1181); details: higher = more signal;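 also: score merges 667 nm emission and signal to noise over triplicate slides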
Sequence of E3 ubiquitin-protein ligase XIAP (Homo sapiens) (P98170 whole entry, looked up, the tested form may be a part): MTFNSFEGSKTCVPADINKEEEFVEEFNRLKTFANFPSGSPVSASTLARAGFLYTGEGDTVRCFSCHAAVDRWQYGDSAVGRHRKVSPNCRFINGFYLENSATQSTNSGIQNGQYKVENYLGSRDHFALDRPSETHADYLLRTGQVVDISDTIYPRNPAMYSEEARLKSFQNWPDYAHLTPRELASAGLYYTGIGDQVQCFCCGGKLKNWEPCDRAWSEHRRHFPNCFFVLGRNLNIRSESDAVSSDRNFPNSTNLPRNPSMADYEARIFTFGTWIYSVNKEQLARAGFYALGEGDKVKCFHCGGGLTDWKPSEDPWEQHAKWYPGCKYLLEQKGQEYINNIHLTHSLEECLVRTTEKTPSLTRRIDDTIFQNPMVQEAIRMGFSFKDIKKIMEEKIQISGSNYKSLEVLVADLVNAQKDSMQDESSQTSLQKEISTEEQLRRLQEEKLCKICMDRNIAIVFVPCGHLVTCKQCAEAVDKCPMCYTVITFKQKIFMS

[11] = system: XIP peptide (Xip251-270) binding; assay: XIP fragment 251-270 binding compounds – biochemical, small-molecule microarray, fluorescence 635/667 nm, 0.1 µg/mL protein, primary screen (AID 1182); details: fluorescent protein binding, 635 nm, higher = more signal, called active from +8 up or from −8 down
XIP peptide (Xip251-270) = assay: compounds binding XIP fragment 251-270 – biochemical, small-molecule microarray, fluorescence 635/667 nm, 0.5 µg/mL protein, primary screen (AID 1183); details: fluorescence 635 nm, higher = more signal
[12] = blood-stage malaria parasite viability loss – strain 3D7, DAPI fluorescence, 100 nL, primary screen (AID 1184);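 also: parasites grown inside human red blood cells in medium with human serum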; details: P. falciparum 3D7 growth, 3 d, higher = more signal
[13] = biological target: Homeobox protein Hox-A13 (Mus musculus) (UniProt Q62424); assay: disruptors of Hoxa13 oligonucleotide interaction – biochemical, fluorescence polarization, labeled oligonucleotide, primary screen (AID 1185); details: Hoxa13:DNA binding, 15 min, higher = more signal, called active from +8 up or from −8 down
Sequence of Homeobox protein Hox-A13 (Mus musculus) (Q62424 whole entry, looked up): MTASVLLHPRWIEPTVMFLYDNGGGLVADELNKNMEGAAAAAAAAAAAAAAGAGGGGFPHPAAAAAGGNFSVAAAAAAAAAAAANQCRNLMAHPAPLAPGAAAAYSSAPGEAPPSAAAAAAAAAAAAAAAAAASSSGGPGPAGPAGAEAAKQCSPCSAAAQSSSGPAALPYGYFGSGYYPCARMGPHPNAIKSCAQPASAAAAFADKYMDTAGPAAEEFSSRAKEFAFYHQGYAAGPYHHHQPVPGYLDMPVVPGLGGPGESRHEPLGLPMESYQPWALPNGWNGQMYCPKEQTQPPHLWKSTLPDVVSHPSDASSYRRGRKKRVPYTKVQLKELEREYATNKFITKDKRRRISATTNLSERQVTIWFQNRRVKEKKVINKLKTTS

[14] = blockers of DNA damage checkpoint Chk1 activation – imaging, HeLa, hydroxyurea, phospho-Chk1 antibody, percent positive cells, primary screen (AID 1186); details: hydroxyurea-induced phospho-Chk1 immunofluorescence imaging, higher = more signal
[15] = blockers of DNA damage checkpoint Chk1 activation – imaging, HeLa, hydroxyurea, phospho-Chk1 nuclear intensity, primary screen (AID 1187); details: hydroxyurea-induced phospho-Chk1 immunofluorescence imaging, higher = more signal

SMILES | z-score [1] | z-score [2] | z-score [3] | composite z-score [4] | z-score [5] | z-score [6] | z-score [7] | z-score [8] | z-score [9] | composite z-score [10] | composite z-score [11] | composite z-score (XIP peptide (Xip251-270)) | z-score [12] | z-score [13] | z-score [14] | z-score [15]
COC(=O)c1nc2oc1CC[C@@H](CO)NC(=O)N(C)Cc1cnnn1C[C@H](Cc1ccccc1)NC2=O | 0.841 | -1.07 (inactive) | 1.09 (inactive) | -0.288 (inactive) | 0.383 (inactive) | 0.477 (inactive) | 0.218 (inactive) | 1.12 (inactive) | 1.47 | -0.148 | 0.618 (inactive) | 0.944 | 1.06 | -0.449 (inactive) | -0.517 (inactive) | -0.393 (inactive)
CC(=O)NCCCC[C@@H]1NC(=O)[C@H]2C[C@@H](C(=O)NCCCC[N+](C)(C)C)[C@@H](c3cccc(OCCO)c3)N2C1=O | -0.704 | 0.294 (inactive) | 0.785 (inactive) | -30.8 (active) | 0.45 (inactive) | -0.724 (inactive) | 0.417 (inactive) | -0.369 (inactive) | 0.228 | 0.0223 | 2.02 (inactive) | 0.823 | -0.207 | -1.96 (inactive) | 0.0751 (inactive) | 0.341 (inactive)
Cc1cc(C)c(C(O)C2C=CC3C(=O)N(c4ccccc4)C(=O)C3N2Nc2ccc(C(C)C)cc2)c(C)c1 (stereo not drawn) | -1.47 | 0.626 (inactive) | -1.8 (inactive) | 0.68 (inactive) | 1.28 (inactive) | 1.58 (inactive) | -0.841 (inactive) | -0.876 (inactive) | -1.08 | -0.387 | 1.21 (inactive) | 0.736 | -0.701 | -3.21 (inactive) | 0.609 (inactive) | 0.335 (inactive)
C=C(C)c1cc2c(c(CCCCCC)n1)[Si](C(C)C)(C(C)C)OC2 | -0.0592 | 1.37 (inactive) | 0.272 (inactive) | 4.59 (inactive) | -0.735 (inactive) | 1.06 (inactive) | 0.251 (inactive) | 0.246 (inactive) | 0.16 | 0.0623 | -0.525 (inactive) | -0.115 | -0.631 | -1.76 (inactive) | 0.213 (inactive) | 1.53 (inactive)
COCCOC(=O)N1C(=O)[C@@]2(c3cc(C#CCC(C(=O)OC)C(=O)OC)ccc31)[C@H](C(=O)N1CCc3cc(OC)c(OC)cc3C1)[C@H]1C(=O)O[C@H](c3ccccc3)[C@H](c3ccccc3)N1[C@@H]2c1ccc(OCCO)cc1 | -0.679 | 1.63 (inactive) | -0.348 (inactive) | -1.34 (inactive) | 2.39 (inactive) | 2.8 (inactive) | -0.132 (inactive) | 0.325 (inactive) | 0.847 | -0.332 | 0.655 (inactive) | 0.749 | -2.1 | 3.49 (inactive) | -0.0997 (inactive) | 0.159 (inactive)
C=CCC(OC(C)=O)[C@@H]1[C@@H](N(Cc2cccc3ccccc23)C(=O)Cc2ccc(F)cc2)c2cc(OCCCO)ccc2N1C(=O)c1ccc2ccccc2n1 (stereo partly drawn) | -0.157 | 0.0526 (inactive) | 0.263 (inactive) | 0.451 (inactive) | 0.501 (inactive) | -0.142 (inactive) | -0.406 (inactive) | 0.0816 (inactive) | 0.493 | 0.357 | -0.533 (inactive) | -0.272 | -2.13 | -1.34 (inactive) | -0.172 (inactive) | -0.761 (inactive)
CCC(CC)C(O)C1C=CC2C(=O)N(c3ccccc3)C(=O)C2N1Nc1ccc(C(C)C)cc1 (stereo not drawn) | -1.35 | -0.129 (inactive) | -0.636 (inactive) | 0.851 (inactive) | 0.89 (inactive) | 1.27 (inactive) | -0.171 (inactive) | -0.297 (inactive) | -0.0095 | 0.159 | 0.0969 (inactive) | 0.586 | -0.615 | -3.2 (inactive) | -0.681 (inactive) | -0.765 (inactive)
CC(C)(C)N1CC=CC23O[C@@H]4C=CCCOC(=O)C4[C@H]2C(=O)N(CCO)[C@@H]3C1=O (stereo partly drawn) | 0.388 | 0.0947 (inactive) | -0.512 (inactive) | 0.427 (inactive) | 0.345 (inactive) | 0.451 (inactive) | -1.02 (inactive) | -1.05 (inactive) | -1.13 | 0.072 | -0.692 (inactive) | -0.421 | -0.175 | -4.92 (inactive) | 0.0024 (inactive) | -0.528 (inactive)
COC(=O)[C@@]1(Cc2ccc(OC)cc2)[C@H]2c3cc(C(=O)N(C)C)n(CCO)c3C[C@H]2CN1C(=O)c1ccccc1 | -0.822 | 0.474 (inactive) | -1.23 (inactive) | -0.462 (inactive) | 0.33 (inactive) | -0.562 (inactive) | -0.748 (inactive) | -0.173 (inactive) | -0.915 | 0.0223 | -0.509 (inactive) | -0.947 | 0.302 | -4.38 (inactive) | 0.931 (inactive) | 0.524 (inactive)
C=CCN1C(=O)[C@@]2(O[C@@H](CCn3cc([C@H](O)c4ccccc4)nn3)[C@H]([Si](C)(C)c3ccc(OC)cc3)[C@H]2C)c2cc(N3CCC3=O)ccc21 | -0.721 | 0.869 (inactive) | -1.14 (inactive) | 0.936 (inactive) | 1.25 (inactive) | 2.39 (inactive) | 0.397 (inactive) | 0.477 (inactive) | -1.09 | -0.153 | -0.0195 (inactive) | -0.114 | -2.1 | -5.38 (inactive) | -0.108 (inactive) | 0.582 (inactive)
O=c1n(-c2ccccc2)c(=O)n2n1CC(COc1ccccc1)=C([C@H](O)CCc1ccccc1)[C@@H]2CO | -0.633 | -2.28 (inactive) | -0.83 (inactive) | -1.09 (inactive) | -0.0126 (inactive) | -3.02 (inactive) | 1.24 (inactive) | 0.395 (inactive) | -0.0454 | -0.472 | 0.0148 (inactive) | -0.407 | -0.601 | -7.77 (inactive) | -0.268 (inactive) | 0.771 (inactive)
CN(C)C(=O)[C@@]1(CCS(=O)(=O)c2ccccc2)N=C(c2ccc(OCCCO)cc2)O[C@H]1c1ccccc1 | 0.29 | 0.26 (inactive) | -0.236 (inactive) | -0.431 (inactive) | -0.372 (inactive) | -0.0905 (inactive) | -1.47 (inactive) | -0.732 (inactive) | -0.22 | -0.0866 | 0.77 (inactive) | 0.704 | -1.48 | -6.87 (inactive) | -0.13 (inactive) | -0.0208 (inactive)
COC(=O)Cn1c(C(=O)N(C)C)cc2c1C[C@H]1CN(C(=O)c3ccccc3)[C@@](Cc3ccc(F)cc3)(C(=O)OC)[C@@H]21 | -0.836 | 2.15 (inactive) | -0.702 (inactive) | 0.289 (inactive) | 0.743 (inactive) | 1.34 (inactive) | -0.61 (inactive) | -0.582 (inactive) | -0.795 | -0.13 | 1.69 (inactive) | -0.196 | -0.0793 | -4.28 (inactive) | 0.927 (inactive) | 1.08 (inactive)
O=C1O[C@H](c2ccccc2)[C@H](c2ccccc2)N2[C@H]1[C@@H](C(=O)Nc1nc3ccccc3s1)[C@]1(C(=O)Nc3ccccc31)[C@H]2c1ccc(OCCO)cc1 | 0.0114 | 0.445 (inactive) | -1.08 (inactive) | -1.8 (inactive) | 3.02 (inactive) | 1.68 (inactive) | -0.476 (inactive) | 0.282 (inactive) | -2.02 | -0.356 | -0.434 (inactive) | 0.652 | -1.33 | 1.24 (inactive) | 0.0458 (inactive) | -0.0249 (inactive)
C[C@H]1NC(=O)[C@@]23C(=O)N[C@@H](Cc4ccccc4)C2[C@H](C)[C@@]2(C)O[C@H]2C3/C=C/C/C=C\CNC(=O)[C@H](Cc2ccccc2)NC1=O (stereo partly drawn) | -0.466 | 0.303 (inactive) | -0.0253 (inactive) | 0.226 (inactive) | 1.24 (inactive) | 1.31 (inactive) | 0.513 (inactive) | 0.32 (inactive) | 0.0583 | 0.104 | 0.0017 (inactive) | 0.424 | -1.4 | -7.15 (inactive) | 0.116 (inactive) | 0.368 (inactive)
COc1ccc(CCN2C(=O)[C@@]3(Cc4ccccc42)c2ccccc2C(=O)N(Cc2ccccc2OC)[C@H]3c2ccc(CO)cc2)cc1 | -0.736 | -0.158 (inactive) | 0.289 (inactive) | -4.65 (inactive) | -0.0065 (inactive) | -1.16 (inactive) | 0.981 (inactive) | 0.339 (inactive) | 1.01 | -0.194 | -0.22 (inactive) | 0.425 | -1.39 | -0.208 (inactive) | -0.154 (inactive) | 0.0689 (inactive)
C=CCOC(=O)[C@H]1[C@@H]2C(=O)O[C@@H](c3ccccc3)[C@@H](c3ccccc3)N2[C@@H](c2ccc(OCCOC(=O)[C@@H]3C[C@@H]4C(=O)N[C@@H](CCCCNC(C)=O)C(=O)N4[C@@H]3c3ccc(O)cc3)cc2)[C@]12C(=O)Nc1ccc(I)cc12 | -0.634 | 1.46 (inactive) | -1.77 (inactive) | 0.158 (inactive) | 1.55 (inactive) | 0.925 (inactive) | -0.508 (inactive) | -1.25 (inactive) | -0.533 | 0.026 | 0.875 (inactive) | 0.811 | -1.96 | -0.356 (inactive) | -0.235 (inactive) | 0.0348 (inactive)
CC(c1ccccc1)C(O)C1C=CC2C(=O)N(c3ccccc3)C(=O)C2N1Nc1ccc([N+](=O)[O-])cc1 (stereo not drawn) | 0.796 | 0.326 (inactive) | 0.831 (inactive) | 0.101 (inactive) | 0.449 (inactive) | 0.399 (inactive) | -0.821 (inactive) | 0.434 (inactive) | 0.538 | -0.334 | 0.725 (inactive) | 0.837 | -0.917 | -3.22 (inactive) | 0.433 (inactive) | 0.104 (inactive)

Source: PubChem BioAssay
